The values below come from ChEMBL document CHEMBL4513216, “Probing the Open Global Health Chemical Diversity Library for Multistage-Active Starting Points for Next-Generation Antimalarials” (ACS Infect Dis, 2020).

About 2,700 (4%) of roughly 68,000 compounds showed an effect of 50% or more. Shown is part of a subset that was picked to be rich in strong results.

This test concerns Plasmodium berghei. The experiment in a line: Screen against P. berghei liver stage (PbLuc), transformed with Luciferase, at 2uM. Type of test: functional, HepG2. As to conditions: tested at 2 uM.
For the compound `Cc1nnc(SCC(=O)NCc2ccc3c(c2)CCC(=O)N3)n1C`, the INHIBITION worked out at 26.03%.

Turning to `CN1CCCC2(CC1)CCN(C(=O)CCc1ccccc1F)CC2`, the INHIBITION was 50.59%.

For the compound `COC(=O)c1ccc2ccn(CC3CCCCO3)c(=O)c2c1` (centres undefined), the INHIBITION is given as -32.35%.

Regarding `Cc1nc(C)c(S(=O)(=O)NC(=O)c2ccoc2)s1`, the INHIBITION came to 44.86%.

Turning to `Cn1cc(CN2C[C@H](N3CCOCC3)[C@@H]3OCCC[C@@H]32)cn1`, the INHIBITION turned out to be -3.36%.

In the case of `Clc1cnccc1N1CCC(OC2CCOCC2)CC1`, the INHIBITION is -76.37%.

For the compound `OCC(O)CSCc1nnc(-c2cccc(F)c2)o1` (centres undefined), the INHIBITION was 10.23%.

As to `COCCOCCC(=O)Nc1c(-c2ccc(F)cc2)ncn1C`, the INHIBITION is recorded as 35.68%.

As to `Cc1ncsc1C(=O)N1CCN(CCC(C)C)CC1`, the INHIBITION was found to be 71.95%.

As to `Cn1nc(CC(C)(C)C)cc1NC(=O)c1ccc2[nH]nnc2c1`, the INHIBITION is 16.95%.

As to `Cc1ccc(-c2noc(C(O)CC(C)C)n2)nn1` (centres undefined), the INHIBITION turned out to be -12.08%.

Turning to `COc1c(C)cnc(CN(C)C2CCCCC2)c1C`, the INHIBITION is 11.8%.

With `Cn1ccc(C(=O)NCc2ccc(N3CCCC3)nc2)cc1=O`, the INHIBITION is on record as 9.3%.

Consider `O=C(NCC1CC1)c1n[nH]c2c1CNCC2`, for which the INHIBITION is 5.69%.

As to `Cc1cnn(CC2CN(Cc3nc4ccccc4s3)CCO2)c1` (centres undefined), the INHIBITION was found to be 53.98%.

With `O=C(c1ccc(NC2CC2)nc1)N1CCC(Nc2cccnn2)CC1`, the INHIBITION came out at 22.1%.

Take `Cc1nn(-c2ccccc2)c(C)c1CNC(=O)NC1CC1`: the INHIBITION is recorded as 28.73%.

Regarding `CCCc1noc(CCC(=O)N2CCN(C)CC2c2ccccc2)n1` (centres undefined), the INHIBITION was 35.56%.

Take `Cc1cc(C(=O)N2CCC3(CC2)CC(c2cccnc2)C(=O)N3)no1` (centres undefined): the INHIBITION is recorded as 12.68%.

`COc1ccc2cc(NC(=O)CCNc3nc(C)cc(C)n3)cnc2c1`: the INHIBITION is -6.83%.

Take `COc1ccc(CC(=O)N(C)c2cccnc2N(C)C)c(Cl)c1`: the INHIBITION is reported as 54.29%.

On to `Cc1nnc(-c2cccc(C#N)c2)n1C1CCCN(C(C)C)C1=O` (centres undefined), for which the INHIBITION worked out at -12.01%.

On to `CCN1C[C@@H]2[C@@H](OC)CCN(C(=O)c3cc(C)nn3CC)[C@@H]2C1`, for which the INHIBITION is reported as 66.46%.

Regarding `CN(Cc1cn2c(n1)CN(Cc1ccsc1)CC2)Cc1ccco1`, the INHIBITION was -9.48%.

Consider `Cc1cc(=O)[nH]c(-n2nc(C)c(CCC(=O)Nc3nc(C)cs3)c2C)n1`, for which the INHIBITION is recorded as -7.56%.

Turning to `CC(C)Nc1cc(N2CCC(n3cc(C4CC4)nn3)CC2)ncn1`, the INHIBITION is -46.8%.

Take `COC(=O)N1CCc2ccc(NC(=O)c3cn(C)nn3)cc2C1`: the INHIBITION is on record as 41.44%.

In the case of `O=C(NCCO)Nc1ccc(Cl)cc1-n1cccc1`, the INHIBITION stood at -12.7%.

As for `CC(=O)NC1CCCN(C(=O)Nc2nnc(C(C)C)s2)C1` (centres undefined), the INHIBITION turned out to be 20.14%.
